About 3,100 (0.76%) of roughly 410,000 compounds were called active. Entries that show only a call come without a potency. Calls come from the whole dose curve; as a rule, active = well fitted cell-killing curve with a large enough effect; inactive = no such curve, though single readings can be large or run the other way. Only a selection was taken, and actives are over-represented in it overall.
Potency is the fitted concentration of half-maximal effect.

This test is described as follows: qHTS for Inhibitors of TGF-b: Cytotox Counterscreen. Conditions: HepG2 CAGA-GFP viability, ATP luminescence, 18 h; series mostly up to 46.1 µM. The essentials: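 HepG2 CAGA-GFP cells (1000/well, DMEM with 1% FBS) received compound, then TGF-beta at 500 pg/mL final, and were incubated 18 hours at 37 degrees C. Viability was read by CellTiter-Glo luminescence. Media-only wells were set as complete cell-killing and DMSO as no toxicity.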
For orientation: In qHTS, concentration-response curves come from the screen itself.
`COc1ccc(NC(=O)C(=O)NCc2ccco2)cc1`: the Potency entry is “inactive”.

In the case of `O=C(NCc1ccccc1)C1CCN(S(=O)(=O)c2ccc3[nH]c(=O)ccc3c2)CC1`, the Potency result was “inactive”.

Take `OCCNc1nc(Nc2ccc(Cl)c(Cl)c2)nc2ccccc12`: the Potency is 12.6 µM (active).

For `O=C(CSc1nc(Nc2ccccc2)nc(N2CCOCC2)n1)Nc1cc(Cl)ccc1O`, the Potency was 6.31 µM (active).

Turning to `CCOc1ccc(N(Cc2ccccc2)C(=O)c2nc(S(C)(=O)=O)ncc2Cl)cc1`, the Potency was 3.55 µM (active).

With `COc1ccc(NC(=O)Nc2cccc(-c3noc(C)n3)c2)cc1`, the Potency entry is “inactive”.

Take `CC1(C)CC(=O)c2cc(C(=O)NCc3ccccc3)c(=O)[nH]c2C1`: the Potency result is “inactive”.

For the compound `CCc1ccc(CN(Cc2ccco2)C(=O)c2ccccc2Cl)cc1`, the Potency result was “inactive”.

In the case of `CC(C)c1ccc(OCC(=O)N(Cc2ccc(N(C)C)cc2)C2CCS(=O)(=O)C2)cc1` (stereo not given), the Potency entry is “inactive”.

On to `CCOc1ccc(-c2nonc2NC(=O)c2oc3ccc(C)cc3c2C)cc1OCC`, for which the Potency result is “inactive”.

Consider `CC(=O)c1cc(CN2CCC(C(=O)Nc3cccc(-c4cscn4)c3)CC2)cs1`, for which the Potency entry is “inactive”.

As to `O=C(NCCc1ccccc1)c1cnc2sc(N3CCCC3)nn2c1=O`, the Potency result is “inactive”.

Turning to `COc1ccc(OC)c(CNC(=O)c2c3c(nc4ccccc24)C(=O)N(C2CCCCC2)C3)c1`, the Potency result was “inactive”.

On to `COc1ccc(-n2c(=O)c3c(c4cc(OC)ccc4n3C)n(Cc3cccc(C)c3)c2=O)cc1`, for which the Potency result is “inactive”.

Consider `COc1ccc2c(c1)c(=O)c(C(=O)c1ccccc1)cn2CC(=O)Nc1ccc2c(c1)OCCO2`, for which the Potency result is “inactive”.

With `Nc1ccccc1N`, the Potency result was “inactive”.

As to `O=C(CC(NCc1cccnc1)C(=O)O)Nc1ccc(O)cc1` (stereo not given), the Potency entry is “inactive”.

In the case of `Cc1nc2c(OCc3cccc(Cl)c3)cccn2c1N(C)CC1CC1`, the Potency entry was “inactive”.

With `O=C(Nc1ccc2c(c1)OCCO2)C(c1ccc(F)cc1)N1CCCCC1` (stereo not given), the Potency entry was “inactive”.

As to `Cc1csc(NCC(=O)c2c[nH]c3ccccc23)n1`, the Potency entry is “inactive”.

Consider `COc1ccccc1CNC(=O)CS(=O)(=O)c1cccc2nsnc12`, for which the Potency entry was “inactive”.

With `CCOc1ccccc1N(CC)C(=O)c1cc2ccc3cccnc3c2[nH]1`, the Potency was 12.6 µM (active).

In the case of `CC(C)(C)CN1C(=O)C(=O)NC[C@H]1Cc1cccc2ccccc12`, the Potency entry was “inactive”.

Turning to `CCn1c(SCC(=O)N/N=C/C=C/c2ccccc2[N+](=O)[O-])nnc1-c1ccccc1`, the Potency entry is “inactive”.

In the case of `C=C1CCN(Cc2ccc(OC)cc2)S(=O)(=O)c2ccccc21`, the Potency result is “inactive”.

For `COc1cc(OC)c(OC)cc1/C=C1\C=Cc2ccccc21`, the Potency entry is “inactive”.

With `Cc1cccc(-n2ncc(C(=O)N3CCN(c4ccc(Cl)cc4)CC3)c2C2CCN(C(=O)OC(C)(C)C)CC2)c1`, the Potency result was “inactive”.

As to `CN(C)S(=O)(=O)c1ccc(C(=O)N(Cc2cccnc2)c2nc3c(F)cc(F)cc3s2)cc1`, the Potency result was “inactive”.

Take `CCOc1ccc(OCC)c(NC(=O)c2cc(C)nc3c2c(C)nn3-c2cccc(Cl)c2C)c1`: the Potency result was “inactive”.

In the case of `O=c1n(Cc2cccc(C(F)(F)F)c2)c2ccccc2c2nc(-c3ccccc3)nn12`, the Potency entry was “inactive”.

Take `CN1c2ccc(C=O)c3c(C=O)ccc(c23)N(C)C1(C)C`: the Potency was 11.2 µM (active).

Consider `COc1ccc(-c2nc3ccc(C(=O)NCc4ccc(C)cc4)cc3nc2-c2ccc(OC)cc2)cc1`, for which the Potency entry is “inactive”.

Turning to `O=[N+]([O-])c1c(NCCO)cc(Sc2nc3ccccc3s2)c2nonc12`, the Potency is 15.8 µM (active).

Turning to `O=C(COc1cccc(F)c1)Oc1ccc(C(=O)c2ccccc2)cc1`, the Potency entry is “inactive”.

`COc1ccc(-c2cn3c(n2)sc2cc(C(=O)Nc4ccccc4F)ccc23)cc1`: the Potency entry is “inactive”.

Consider `O=C(NCc1ccccc1)C(=O)NCC(c1ccco1)S(=O)(=O)c1ccc(Cl)cc1` (stereo not given), for which the Potency result was “inactive”.

`Cc1oc2ccc(O)c(CN3CCCCC3)c2c1C(=O)Nc1cccc(C(F)(F)F)c1`: the Potency entry is “inactive”.

Turning to `CCOC(=O)[C@H]1[C@H]2COc3cc(OC)ccc3[C@@H]2N2C(=O)N(c3ccc(Br)cc3)C(=O)[C@@]12C`, the Potency entry was “inactive”.

Consider `N=c1n(CCc2ccccc2)c2ccccc2n1Cc1ccccc1F`, for which the Potency result is “inactive”.

`Cc1ccc(S(=O)(=O)CCC(=O)OCc2ccccc2)cc1`: the Potency entry was “inactive”.

Regarding `Cc1nnc(N2CCCC(C(=O)NCCN(C)C)C2)c2nn(-c3ccccc3)c(C)c12` (stereo not given), the Potency entry was “inactive”.

As for `O=C(CN1c2ccccc2S(=O)(=O)c2ccccc21)Nc1cccc(C(F)(F)F)c1`, the Potency result is “inactive”.

Regarding `O=C(N/N=C/c1cccc2cccnc12)[C@H]1C[C@@H]1c1ccccc1`, the Potency entry is “inactive”.

Turning to `COc1ccc(CC(=O)Nc2ccc(-c3nc4ccccc4s3)c(C)c2)cc1`, the Potency result was “inactive”.

On to `Cc1cnc(NC(=O)c2ccccn2)s1`, for which the Potency was 5.01 µM (active).

On to `CCc1ccccc1NC(=O)c1ccc2nc(CCc3ccccc3)oc2c1`, for which the Potency result was “inactive”.

Consider `COC(=O)Nc1ncc(CN2C(=O)c3ccccc3C2=O)s1`, for which the Potency entry is “inactive”.

For the compound `CCOC(=O)Nc1ccc2c(c1)N(C(=O)CN1CCN3CCCC3C1)c1ccccc1CC2` (stereo not given), the Potency result was “inactive”.

Regarding `O=C(Cc1csc(Nc2nc(=S)[nH]c3ccccc23)n1)NCCCN1CCN(c2cccc(Cl)c2)CC1`, the Potency entry was “inactive”.

On to `COc1ccc(NC(=O)CSc2nccn2C2CCCC2)cc1OC`, for which the Potency entry was “inactive”.

Turning to `CCOC(=O)Nc1ccc(S(=O)(=O)N(C)C(C)C)cc1`, the Potency entry is “inactive”.

On to `CC(=O)c1c(C)n(S(=O)(=O)c2ccc(Cl)cc2)c2ccc(NS(=O)(=O)c3ccc(Cl)cc3)cc12`, for which the Potency entry was “inactive”.

As to `O=C(Nc1ccc(Cl)cc1)c1cnn2c1NC(=C1CC1)C=C2C(F)F`, the Potency entry was “inactive”.

As for `Cc1cccc(Nc2nc(C)nc(N)c2S(=O)(=O)c2ccccc2)c1`, the Potency result was “inactive”.

With `CCCC(=O)Nc1cc2nn(-c3ccccc3)nc2cc1C`, the Potency result is “inactive”.

Take `O=C1O/C(=C\c2ccc(O)cc2)C(O)=C1c1ccc(O)cc1`: the Potency entry was “inactive”.

As to `CCc1ccc(NC(=O)c2cc3c(=O)n(Cc4cccnc4)ccc3nc2C)cc1`, the Potency result was “inactive”.

In the case of `COc1ccc(-c2nc3sc(CCNC(=O)C(C)(C)C)c(C)n3n2)cc1`, the Potency result is “inactive”.

For the compound `CCc1ccc(CNC(=O)C2CCN(c3nnc(C)c4c(C)n(-c5ccc(C)cc5)nc34)CC2)cc1`, the Potency entry was “inactive”.

For `O=C(/C(=C/c1cccc(Cl)c1)c1nc2ccccc2[nH]1)c1ccccc1`, the Potency is 2.82 µM (active).

Consider `CCc1ccc(OCCCn2c(CCCNC(=O)C3CCCCC3)nc3ccccc32)cc1`, for which the Potency entry is “inactive”.

Take `Cc1ccc(CNC(=O)CCc2c(C)nc3c(c(C)nn3-c3ccccc3)c2C)cc1`: the Potency result was “inactive”.

On to `CCc1ccc2oc(-c3ccc(NC(=O)c4cc5ccccc5o4)cc3)nc2c1`, for which the Potency entry was “inactive”.

Turning to `COc1ccc(C(=O)Nc2ccc3nc(N4CCCCC4)cc(C)c3c2)cc1OC`, the Potency result was “inactive”.

With `COc1cccc(CNCCSc2nnnn2C)c1OCc1ccccc1Cl`, the Potency entry is “inactive”.

Take `CCCCN1C(=O)c2[nH]nc(-c3ccccc3O)c2C1c1cccc(OCc2ccccc2)c1` (stereo not given): the Potency is 14.1 µM (active).

Consider `COC(=O)c1ccc(NC(=O)c2cc(S(=O)(=O)N3CCC(C)CC3)cn2C)cc1`, for which the Potency result was “inactive”.

In the case of `Cc1nn(Cc2ccc(F)cc2)c(C)c1NC(=O)c1cc(CC(C)C)on1`, the Potency result was “inactive”.

As to `COc1ccc(N2C(=O)CS(=O)(=O)C23C(=O)N(Cc2ccc(C)cc2)c2ccccc23)cc1Cl` (stereo not given), the Potency result is “inactive”.

In the case of `CC1CCCCN1S(=O)(=O)c1ccc(F)c(C(=O)Nc2ccccc2C(F)(F)F)c1` (stereo not given), the Potency entry is “inactive”.

Regarding `Cc1cccc(-n2ncc(C(=O)N3CCC(C)CC3)c2C2CCN(C(=O)OC(C)(C)C)CC2)c1`, the Potency entry is “inactive”.

Turning to `Cc1c(Cl)cccc1NC(=O)CSc1ccc(-c2cccnc2)nn1`, the Potency result is “inactive”.

Regarding `Cc1cccc(CSc2nc3ccncc3n2Cc2ccc(C(=O)O)cc2)c1`, the Potency result was “inactive”.

Consider `O=C(NC1CC(=O)N(c2ccc(F)cc2)C1)c1ccc(S(=O)(=O)N2CCCC2)cc1` (stereo not given), for which the Potency entry was “inactive”.

Consider `CC(C)c1ccc(S(=O)(=O)Nc2ccc(O)c(Sc3nc4ccccc4s3)c2)cc1`, for which the Potency result is “inactive”.

In the case of `CCOC(=O)c1cnc2nc(SCc3ccccc3Cl)[nH]n2c1=O`, the Potency was 2.82 µM (active).

Consider `CCCS(=O)(=O)c1ncc(Cl)c(C(=O)Nc2scc(-c3ccccc3)c2C(=O)OCC)n1`, for which the Potency was 11.2 µM (active).

Take `CN(C)CCCN(C(=O)c1ccc(S(=O)(=O)N2CCCCCC2)cc1)c1nc2ccc(Br)cc2s1`: the Potency is 22.4 µM (active).

As for `CC(Nc1nc(C(F)(F)F)nc2ccccc12)c1cccs1` (stereo not given), the Potency was 22.4 µM (active).

Consider `OCc1cnc(SCc2ccc(F)cc2)n1Cc1ccc(F)cc1`, for which the Potency result was “inactive”.

Turning to `Cc1sc2ncn(CC(=O)N3CCN(c4ccc(F)cc4)CC3)c(=O)c2c1S(=O)(=O)N1CCN(c2ncccn2)CC1`, the Potency result is “inactive”.

For the compound `Cc1cccc(NC(=O)c2ccc([N+](=O)[O-])o2)c1`, the Potency is 22.4 µM (active).

Take `CC(C)(C)OC(=O)N(Cc1ccco1)S(=O)(=O)c1ccccc1Br`: the Potency entry is “inactive”.

Take `CCn1c(SCC(=O)Nc2nc(C)cs2)nnc1C(C)NC(=O)c1ccccc1` (stereo not given): the Potency entry was “inactive”.

Regarding `CCn1cc(C(=O)NCCc2ccccc2)c(=O)c2cc(S(=O)(=O)N3CCCCCC3)ccc21`, the Potency result was “inactive”.

In the case of `CCOc1ccccc1CNC(=O)c1ccc2c(c1)nc1n2CCC(C)C1` (stereo not given), the Potency result is “inactive”.

Regarding `CCc1nnc(NS(=O)(=O)c2ccc(N=Cc3c(C)[nH]n(-c4ccc(C)cc4)c3=O)cc2)s1`, the Potency was 8.91 µM (active).

For `O=C(O)CCS(=O)(=O)c1ccc(-c2ccccc2)cc1`, the Potency entry was “inactive”.

Consider `CN(Cc1ccccc1)CC(O)COc1ccc(CNCc2cc3ccccc3s2)cc1` (stereo not given), for which the Potency is 11.2 µM (active).

For the compound `CSc1ccccc1-c1nnc(NC(=O)c2ccc3c(c2)OCCO3)o1`, the Potency result is “inactive”.

With `O=C(OCc1nc2ccccc2[nH]1)C1CCCCC1`, the Potency entry was “inactive”.

On to `S=c1[nH]c(=S)c2n[nH]nc2[nH]1`, for which the Potency result is “inactive”.

Take `COc1ccc(CC(=O)NCc2nnc(SCC(=O)Nc3ncc(C)s3)n2C)cc1`: the Potency entry was “inactive”.

With `O=C1c2ccccc2C(=O)N1c1ccc(S(=O)(=O)N2CCOCC2)c2ccccc12`, the Potency result was “inactive”.

With `O=C(CC(O)(C(F)(F)F)C(F)(F)F)Nc1ccc(Cl)c(Cl)c1`, the Potency was 10 µM (active).

In the case of `CCCCCCC1(C)NC(c2ccc3c(c2)OCO3)=CC(c2ccccc2O)N1` (stereo not given), the Potency result is “inactive”.

`C(=Nc1ccc(/C=C/c2ccnc3ccccc23)cc1)Nc1ccc(/C=C/c2ccnc3ccccc23)cc1`: the Potency result is “inactive”.

As for `Cc1c(Cl)cccc1NC(=O)Cn1cc(C(=O)c2cccs2)c2ccccc21`, the Potency result was “inactive”.

In the case of `COc1cccc(CNC(=O)c2ccc3c(c2)N(Cc2ccc(C(F)(F)F)cc2)C(=O)c2ccccc2S3)c1OC`, the Potency entry is “inactive”.

In the case of `NC(=O)Nc1ccc(/C=C/c2ccnc3ccccc23)cc1`, the Potency entry was “inactive”.
